# Inconclusive results are not listed. The source made the active and inactive calls. The calls were made as follows: active = hit-call score of the fitted dose curve at least 0.9, where 1 is the maximum; inconclusive = response in the unintended direction; inactive = score below 0.9.
# How the values were obtained:
# [1] = molecular target: Estrogen receptor (Homo sapiens) (UniProt P03372); assay: OT_ER_ERaERa_1440: Odyssey Thera (OT) 24-hour HEK293T Protein-Complementation Assay for Estrogen Receptor-alpha/-alpha Homodimer (AID 2283349);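 also: hits raise fluorescence above DMSO for agonists and antagonists alike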
# Chain of Estrogen receptor (Homo sapiens) (P03372 whole entry, looked up, the tested form may be a part): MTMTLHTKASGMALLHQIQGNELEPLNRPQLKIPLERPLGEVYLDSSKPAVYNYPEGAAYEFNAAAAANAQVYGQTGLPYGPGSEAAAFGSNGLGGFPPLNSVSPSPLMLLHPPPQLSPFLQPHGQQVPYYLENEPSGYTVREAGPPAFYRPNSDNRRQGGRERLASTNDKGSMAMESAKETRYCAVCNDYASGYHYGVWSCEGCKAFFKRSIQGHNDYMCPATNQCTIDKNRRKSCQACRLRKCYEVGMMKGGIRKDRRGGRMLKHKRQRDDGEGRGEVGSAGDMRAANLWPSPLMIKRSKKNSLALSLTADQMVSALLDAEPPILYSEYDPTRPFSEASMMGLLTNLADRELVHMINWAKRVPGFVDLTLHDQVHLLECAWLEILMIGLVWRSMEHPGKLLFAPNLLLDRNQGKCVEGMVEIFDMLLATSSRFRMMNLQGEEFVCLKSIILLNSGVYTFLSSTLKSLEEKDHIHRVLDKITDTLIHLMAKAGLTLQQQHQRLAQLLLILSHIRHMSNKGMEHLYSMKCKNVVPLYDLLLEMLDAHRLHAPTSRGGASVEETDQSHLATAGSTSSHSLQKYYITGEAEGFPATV
# Procedure, shortened: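 Protein-fragment complementation between two human ERα ligand-binding domains (aa 310-547) in stably transfected HEK293T cells was monitored after 24 h treatment, using fluorescence intensity relative to vehicle controls.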
# [2] = molecular target: Estrogen receptor (Homo sapiens) (UniProt P03372); assay: OT_ER_ERaERa_0480: Odyssey Thera (OT) 8-hour HEK293T Protein-Complementation Assay for Estrogen Receptor-alpha/-alpha Homodimer (AID 2283351);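 also: rise in fluorescence from reassembled reporter fragments on ERα LBD homodimer in nucleus or whole cell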
# Procedure, shortened: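 HEK293T cells stably expressing the human ERα ligand-binding domain (aa 310-547) as a homodimer PCA were dosed with compound for 8 h. Gain of fluorescence intensity versus DMSO vehicle was read by laser scanning cytometry.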
# [3] = molecular target: Estrogen receptor (Homo sapiens) (UniProt P03372); assay: NVS_NR_hER: NovaScreen (NVS) Nuclear Receptor Binding Assay for human Estrogen Receptor (ER) (AID 2283348)
# Procedure, shortened: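 Scintillation signal from bound radioligand was measured 18 hours after chemical addition to cell-free MCF7 protein extracts, with DMSO as baseline. Activity was scored as signal loss; compounds ran first at 25 uM in duplicate.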
# [4] = molecular target: Estrogen receptor (Homo sapiens) + Estrogen receptor beta (Homo sapiens) (UniProt P03372+Q92731); assay: OT_ER_ERaERb_0480: Odyssey Thera (OT) 8-hour HEK293T Protein-Complementation Assay for Estrogen Receptor-alpha/-beta Heterodimer (AID 2283352)
# Chain of Estrogen receptor (Homo sapiens) + Estrogen receptor beta (Homo sapiens) (P03372 whole entry, looked up, the tested form may be a part): as above
# Chain of Estrogen receptor (Homo sapiens) + Estrogen receptor beta (Homo sapiens) (Q92731 whole entry, looked up, the tested form may be a part): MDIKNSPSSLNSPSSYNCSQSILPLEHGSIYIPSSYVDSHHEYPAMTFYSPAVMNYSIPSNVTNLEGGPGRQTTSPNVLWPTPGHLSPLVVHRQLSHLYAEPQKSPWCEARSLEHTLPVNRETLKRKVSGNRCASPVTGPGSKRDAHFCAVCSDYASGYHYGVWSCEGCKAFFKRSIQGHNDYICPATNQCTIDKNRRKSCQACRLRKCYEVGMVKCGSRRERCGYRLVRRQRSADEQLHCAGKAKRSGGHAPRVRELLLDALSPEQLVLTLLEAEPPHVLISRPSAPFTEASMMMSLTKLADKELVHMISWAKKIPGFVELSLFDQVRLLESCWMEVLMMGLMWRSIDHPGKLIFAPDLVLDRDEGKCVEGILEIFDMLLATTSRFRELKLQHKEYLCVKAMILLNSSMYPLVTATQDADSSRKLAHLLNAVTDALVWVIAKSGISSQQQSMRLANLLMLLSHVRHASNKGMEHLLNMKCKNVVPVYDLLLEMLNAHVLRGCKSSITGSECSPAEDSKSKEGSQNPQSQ
# Procedure, shortened: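 HEK293T protein-fragment complementation assay of ER-alpha/ER-beta LBD heterodimerisation, read 8 h after dosing. Mean nuclear/cytoplasmic fluorescence intensity measured by laser scanning cytometry; gain of signal fitted relative to DMSO.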
# [5] = molecular target: human Constitutive Androstane Receptor (CAR), NR1I3 (gene 9970) (UniProt Q14994); assay: NVS_NR_hCAR_Antagonist: NovaScreen (NVS) Nuclear Receptor Binding Assay for human Constitutive Androstane Receptor Antagonism (CAR) (AID 2283344)
# Chain of human Constitutive Androstane Receptor (CAR), NR1I3 (gene 9970) (Q14994 whole entry, looked up): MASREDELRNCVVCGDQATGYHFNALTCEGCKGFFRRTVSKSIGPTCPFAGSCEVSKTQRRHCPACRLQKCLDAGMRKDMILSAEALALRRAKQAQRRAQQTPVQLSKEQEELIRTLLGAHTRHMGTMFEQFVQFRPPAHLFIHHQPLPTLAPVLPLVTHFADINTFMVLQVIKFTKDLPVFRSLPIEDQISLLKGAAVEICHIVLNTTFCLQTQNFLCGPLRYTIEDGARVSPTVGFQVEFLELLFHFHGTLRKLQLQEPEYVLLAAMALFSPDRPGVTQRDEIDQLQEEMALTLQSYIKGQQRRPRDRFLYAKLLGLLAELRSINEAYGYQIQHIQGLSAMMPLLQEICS
# Procedure, shortened: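 Cell-free TR-FRET binding read 1 h after dosing, antagonist mode; loss of signal versus DMSO baseline. Primary screen in duplicate at a single 25 uM; actives retested in concentration series.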
# [6] = molecular target: chimpanzee Androgen Receptor (AR), AR (gene 747460) (UniProt O97775); assay: NVS_NR_cAR: NovaScreen (NVS) Nuclear Receptor Binding Assay for chimpanzee Androgen Receptor (AR) (AID 2283346);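 also: radioligand displacement from AR measured by scintillation counting in a cell-free assay; a loss of bound radioligand signal versus DMSO counts as binding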
# Chain of chimpanzee Androgen Receptor (AR), AR (gene 747460) (O97775 whole entry, looked up): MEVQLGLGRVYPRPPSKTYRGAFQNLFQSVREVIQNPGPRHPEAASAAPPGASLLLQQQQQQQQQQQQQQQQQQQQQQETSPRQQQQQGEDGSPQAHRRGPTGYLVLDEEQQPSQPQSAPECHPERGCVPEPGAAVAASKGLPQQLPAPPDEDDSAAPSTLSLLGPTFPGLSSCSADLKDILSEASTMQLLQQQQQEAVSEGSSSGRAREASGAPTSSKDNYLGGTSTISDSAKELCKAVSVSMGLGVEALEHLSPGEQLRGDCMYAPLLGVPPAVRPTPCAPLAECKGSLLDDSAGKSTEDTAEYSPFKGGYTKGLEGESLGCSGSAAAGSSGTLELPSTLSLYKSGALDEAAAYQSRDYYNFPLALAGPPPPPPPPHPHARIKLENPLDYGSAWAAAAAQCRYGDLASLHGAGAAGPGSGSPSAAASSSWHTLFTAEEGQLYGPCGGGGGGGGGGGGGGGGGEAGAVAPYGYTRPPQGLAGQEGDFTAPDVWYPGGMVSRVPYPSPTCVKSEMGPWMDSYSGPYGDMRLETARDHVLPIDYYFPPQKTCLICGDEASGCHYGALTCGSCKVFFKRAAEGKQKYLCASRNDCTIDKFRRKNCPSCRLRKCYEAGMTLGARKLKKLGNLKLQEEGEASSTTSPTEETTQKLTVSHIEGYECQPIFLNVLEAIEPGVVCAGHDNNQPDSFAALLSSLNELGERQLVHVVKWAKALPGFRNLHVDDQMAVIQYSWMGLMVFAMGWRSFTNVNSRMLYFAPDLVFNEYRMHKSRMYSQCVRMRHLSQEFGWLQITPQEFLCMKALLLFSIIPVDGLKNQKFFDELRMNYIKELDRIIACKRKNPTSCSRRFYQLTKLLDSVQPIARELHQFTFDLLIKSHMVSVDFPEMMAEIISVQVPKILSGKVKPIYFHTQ
# Procedure, shortened: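 Cell-free competition binding with insect-cell (Sf9/Sf21) extracted chimpanzee AR; scintillation signal from lysate at 72 h. Screened in duplicate at 25 uM, then concentration-response for actives; fitting relative to DMSO.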
# [7] = molecular target: Bile acid receptor (Homo sapiens) (UniProt Q96RI1); assay: NVS_NR_hFXR_Antagonist: NovaScreen (NVS) Nuclear Receptor Binding Assay for human Farnesoid X Receptor Antagonism (FXR) (AID 2283350)
# Chain of Bile acid receptor (Homo sapiens) (Q96RI1 whole entry, looked up): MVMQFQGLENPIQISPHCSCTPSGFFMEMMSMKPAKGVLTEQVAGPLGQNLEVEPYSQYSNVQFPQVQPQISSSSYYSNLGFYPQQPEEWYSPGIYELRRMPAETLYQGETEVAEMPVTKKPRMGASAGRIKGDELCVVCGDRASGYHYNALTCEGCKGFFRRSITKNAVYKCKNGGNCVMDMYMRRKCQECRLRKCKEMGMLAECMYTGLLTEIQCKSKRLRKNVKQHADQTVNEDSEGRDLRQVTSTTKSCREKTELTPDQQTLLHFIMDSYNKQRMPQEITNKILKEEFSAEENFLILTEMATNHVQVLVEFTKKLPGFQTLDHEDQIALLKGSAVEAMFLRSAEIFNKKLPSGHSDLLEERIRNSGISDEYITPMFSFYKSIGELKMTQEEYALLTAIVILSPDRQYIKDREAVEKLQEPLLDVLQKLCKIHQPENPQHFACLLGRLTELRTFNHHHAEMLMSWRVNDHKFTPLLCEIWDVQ
# Procedure, shortened: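 Cell-free TR-FRET ligand-binding read-out on human FXR (NR1H4) in antagonist mode, measured 1 h after dosing. Primary screen in duplicate at 25 uM, actives retested in concentration series; signal loss scored versus DMSO.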
# [8] = NVS_IC_rCaBTZCHL: NovaScreen (NVS) Ion Channel Assay for Calcium Channel, Type L, Benzothiazepine Site (CaBTZCHL) (AID 2283337)
# Procedure, shortened: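 Radioligand binding to the benzothiazepine site of L-type Ca channels in rat cortical membranes (cell-free), 1.5 h after dosing; filter-based scintillation counting. Loss of signal relative to DMSO baseline; primary single-concentration screen at 25 uM, actives then run in concentration series.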
# [9] = molecular target: bovine Gamma-Aminobutyric Acid Type A Receptor Agonist (GABAR Agonist), GABRA1 (gene 780973) (UniProt P08219); assay: NVS_LGIC_bGABAR_Agonist: NovaScreen (NVS) Ligand-Gated Ion Channel Assay for bovine Gamma-Aminobutyric Acid Type A Receptor Agonist (GABAR Agonist) (AID 2283338)
# Chain of bovine Gamma-Aminobutyric Acid Type A Receptor Agonist (GABAR Agonist), GABRA1 (gene 780973) (P08219 whole entry, looked up): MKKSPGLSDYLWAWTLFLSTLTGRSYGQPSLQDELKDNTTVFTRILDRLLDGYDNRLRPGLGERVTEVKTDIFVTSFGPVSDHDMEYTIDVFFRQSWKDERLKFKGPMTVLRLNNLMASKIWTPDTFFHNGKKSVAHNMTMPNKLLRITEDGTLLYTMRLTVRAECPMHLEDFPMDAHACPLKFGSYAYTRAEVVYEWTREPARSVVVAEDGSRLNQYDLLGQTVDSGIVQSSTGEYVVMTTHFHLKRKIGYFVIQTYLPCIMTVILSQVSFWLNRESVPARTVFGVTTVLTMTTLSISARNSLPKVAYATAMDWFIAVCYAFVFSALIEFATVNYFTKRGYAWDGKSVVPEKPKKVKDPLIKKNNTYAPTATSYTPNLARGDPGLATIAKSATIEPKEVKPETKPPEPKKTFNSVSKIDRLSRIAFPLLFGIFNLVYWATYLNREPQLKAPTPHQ
# Procedure, shortened: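 Radioligand binding to bovine cerebellar membranes in agonist format, read by filter-based scintillation counting after 1 h. Primary screen in duplicate at 25 uM, with actives followed in concentration series. Gain of signal versus DMSO.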
# [10] = molecular target: rat Glycine Receptor, Strychnine-sensitive (GlyRStrySens), Glra1 (gene 25674) (UniProt P07727); assay: NVS_LGIC_rGlyRStrySens: NovaScreen (NVS) Ligand-Gated Ion Channel Assay for rat Glycine Receptor, Strychnine-sensitive (GlyRStrySens) (AID 2283341)
# Chain of rat Glycine Receptor, Strychnine-sensitive (GlyRStrySens), Glra1 (gene 25674) (P07727 whole entry, looked up): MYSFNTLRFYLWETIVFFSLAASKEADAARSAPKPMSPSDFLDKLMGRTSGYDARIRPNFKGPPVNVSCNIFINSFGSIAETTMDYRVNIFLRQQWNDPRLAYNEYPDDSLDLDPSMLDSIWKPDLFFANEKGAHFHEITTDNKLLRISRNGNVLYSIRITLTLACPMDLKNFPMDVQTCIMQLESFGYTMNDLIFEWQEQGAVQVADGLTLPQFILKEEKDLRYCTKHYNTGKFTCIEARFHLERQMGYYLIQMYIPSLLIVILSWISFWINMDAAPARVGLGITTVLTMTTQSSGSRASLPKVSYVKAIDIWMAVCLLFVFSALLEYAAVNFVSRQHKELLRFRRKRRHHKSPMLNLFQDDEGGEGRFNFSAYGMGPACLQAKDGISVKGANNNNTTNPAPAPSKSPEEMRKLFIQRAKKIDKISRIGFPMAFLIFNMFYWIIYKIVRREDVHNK
# Procedure, shortened: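 Radioligand displacement on rat spinal cord membranes, 1 hr, filter scintillation read-out. Single-concentration duplicate screen at 25 uM; chemicals meeting threshold (e.g., 30% inhibition) rerun in concentration-response up to 50 uM. Loss of binding fitted versus DMSO.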
smiles,measurement,setting,value
CCCCCCCCOc1ccc(C(=O)c2ccccc2)c(O)c1,outcome,[1],inactive
same,outcome,[2],inactive
CCCOC(=O)c1cc(O)c(O)c(O)c1,outcome,[3],inactive
same,outcome,[1],inactive
same,AC50,[2],50 µM (active)
same,AC50,[4],39.8 µM (active)
CC1=CC(=O)/C(=C(/C)O)C(=O)O1,outcome,[5],inactive
same,outcome,[1],inactive
same,outcome,[2],inactive
same,outcome,[4],inactive
CN1C(=O)N(c2ccccc2Br)Cc2cnc(Nc3ccc4c(c3)OCC(CO)O4)nc21 (centres undefined),outcome,[6],inactive
same,outcome,[1],inactive
same,AC50,[7],0.0374 µM (active)
same,outcome,[2],inactive
same,outcome,[4],inactive
COc1cccc([C@H](O)C2CCN(CCc3ccc(F)cc3)CC2)c1OC,AC50,[8],1.35 µM (active)
same,outcome,[1],inactive
same,outcome,[2],inactive
same,outcome,[4],inactive
OCCO,outcome,[1],inactive
same,outcome,[2],inactive
CC(=O)N1CCN(c2ccc(OC[C@H]3CO[C@](Cn4ccnc4)(c4ccc(Cl)cc4Cl)O3)cc2)CC1,outcome,[5],inactive
same,outcome,[1],inactive
same,AC50,[7],20.2 µM (active)
same,outcome,[2],inactive
same,outcome,[4],inactive
Clc1cc(Cl)c2c(c1)N=C1CCCCCN1C2,outcome,[8],inactive
same,outcome,[5],inactive
same,outcome,[1],inactive
same,outcome,[2],inactive
Cc1cccc2ccccc12,outcome,[9],inactive
same,outcome,[1],inactive
same,outcome,[2],inactive
CCN(Cc1cccc(S(=O)(=O)O)c1)c1ccc(C(=C2C=CC(=[N+](CC)Cc3cccc(S(=O)(=O)O)c3)C=C2)c2ccccc2S(=O)(=O)[O-])cc1,AC50,[6],16.1 µM (active)
same,outcome,[1],inactive
same,outcome,[7],inactive
same,outcome,[4],inactive
Cc1cn([C@H]2C[C@H](N=[N+]=[N-])[C@@H](CO)O2)c(=O)[nH]c1=O,outcome,[1],inactive
O=C(O)Cc1cc(I)c(Oc2ccc(O)c(I)c2)c(I)c1,outcome,[10],inactive
same,AC50,[7],40.3 µM (active)
Cc1ccc(C(C)C)cc1,outcome,[9],inactive
same,outcome,[1],inactive
same,outcome,[2],inactive
CCCCCCCCCCCCO,outcome,[1],inactive
same,outcome,[2],inactive
same,outcome,[4],inactive
CC(C)(C)c1csc(-c2cc3cc(OCc4ccccc4CC(=O)O)ccc3o2)n1,outcome,[5],inactive
same,outcome,[1],inactive
same,outcome,[2],inactive
same,outcome,[4],inactive
c1ccc2ccccc2c1,outcome,[3],inactive
same,outcome,[1],inactive
same,outcome,[2],inactive
O=C1O[C@H]([C@@H](O)CO)C(O)=C1O,outcome,[9],inactive
O=C(Nc1ccc(Cl)cc1)Nc1ccc(Cl)c(Cl)c1,outcome,[3],inactive
same,outcome,[1],inactive
same,outcome,[7],inactive
same,outcome,[2],inactive
same,outcome,[4],inactive
CCCCCCCCCCCO,outcome,[3],inactive
same,outcome,[1],inactive
same,outcome,[2],inactive
same,outcome,[4],inactive
CC(C)(c1cc(Br)c(O)c(Br)c1)c1cc(Br)c(O)c(Br)c1,AC50,[9],44.4 µM (active)
